Pf growth 96h = Primary qHTS for delayed death inhibitors of the malarial parasite plastid, 96 hour incubation; hit rate 6.9% among 320,000; P. falciparum luciferase reporter growth, 96 h; Potency, µM (titrated, usually from 28.7 µM), hits mostly inhibitors; AID 504834, 2011
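Parasite growth measured via integrated firefly luciferase reporter in P. falciparum. Infected erythrocytes at 2% hematocrit, 0.05% parasitemia final were treated 96 hours at 37 C under 5% CO2, and luminescence was read.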
SARS PLP yeast = qHTS of Yeast-based Assay for SARS-CoV PLP; S. cerevisiae expressing SARS-CoV PLpro, growth rescue; Potency, µM (top dose mostly 32.9 µM), hits mostly activators; hit rate 0.19% among 330,000; calls by dose curve; note: nearly all actives have a fitted effect of over 55% in size
Pf growth 48h = Primary qHTS for delayed death inhibitors of the malarial parasite plastid, 48 hour incubation; Potency, µM (doses to about 28.7 µM), most hits filed as inhibitors; P. falciparum luciferase growth in erythrocytes, 48 h; hit rate 5.9% among 310,000
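Luminescence readout; reporter = integrated firefly luciferase in P. falciparum. RBC culture at 2% hematocrit, 0.1% parasitemia final, 37 C/5% CO2; decreased signal taken as growth inhibition.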
AmpC no deterg = qHTS Inhibitors of AmpC Beta-Lactamase (assay without detergent); AID 485341, 2010; Potency, µM (highest dose often 57.1 µM), actives largely listed as inhibitors; AmpC nitrocefin hydrolysis, absorbance 480 nm, 0.0001% Triton; P00811; hit rate 0.52% among 330,000; note: nearly all actives have a fitted effect of over 20% in size
Target sequence (P00811 whole entry, looked up): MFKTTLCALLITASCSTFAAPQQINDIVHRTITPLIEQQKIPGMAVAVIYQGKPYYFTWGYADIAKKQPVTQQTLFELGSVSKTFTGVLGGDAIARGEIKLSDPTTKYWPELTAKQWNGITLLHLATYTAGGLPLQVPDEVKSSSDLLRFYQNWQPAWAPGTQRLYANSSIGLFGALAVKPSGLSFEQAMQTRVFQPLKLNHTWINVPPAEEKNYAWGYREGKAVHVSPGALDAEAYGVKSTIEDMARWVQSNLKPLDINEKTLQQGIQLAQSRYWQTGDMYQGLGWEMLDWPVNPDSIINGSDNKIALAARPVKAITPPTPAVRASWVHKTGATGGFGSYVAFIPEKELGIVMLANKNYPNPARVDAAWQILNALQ
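AmpC (5.3 nM in the dispensed reagent) in 20 mM phosphate pH 7.0 with 0.01% (detergent screen) or 0.0001% Triton X-100 was preincubated with compounds for 15 min at room temperature. Nitrocefin was then added from an 800 uM solution, and hydrolysis was followed at 480 nm.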
AmpC detergent = qHTS Inhibitors of AmpC Beta-Lactamase (assay with detergent) | Potency, µM (doses to about 114 µM), most hits filed as inhibitors | P00811 | hit rate 0.041% among 370,000 | AmpC hydrolysis of nitrocefin, absorbance 480 nm, 0.01% Triton; note: nearly all actives have a fitted effect of over 25% in size
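20 mM phosphate pH 7.0 + 0.01% (detergent screen) or 0.0001% Triton X-100; 5.3 nM AmpC reagent; cpd preinc 15 min RT; nitrocefin (800 uM stock) to start; A480 q20 s × 4 min; Activity was normalised to no-enzyme and no-compound control wells.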
Sm TGR inh = qHTS Assay for the Inhibitors of Schistosoma Mansoni Peroxiredoxins. hit rate 3% among 360,000. purified TGR, DTNB reduction, TNB absorbance 405 nm. Schistosoma mansoni thioredoxin glutathione reductase (TGR), Q962Y6. Potency, µM (doses to about 114 µM), usual class: inhibitors. AID 485364, 2010; note: nearly all actives have a fitted effect of over 60% in size
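Kinetic colorimetric format: TGR-catalysed, NADPH-driven DTNB reduction monitored via TNB absorbance. Enzyme dispensed at 20 nM; compound exposure 15 min at room temperature before reaction start.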
Of the large screens only hits and unclear results are named; the others gave an inactive call. A selection: hits, their analogues and other compounds. The true share with any hit is near 12%. Unless noted, calls come from the whole dose curve; as a rule, active = well fitted curve in the direction sought with a large enough effect; inconclusive = small, poorly fitted or top-dose-only effect, or another doubt; inactive = no such curve, though single readings can be large; an effect the other way counts as inactive or inconclusive.

COc1cccc(C(=O)/C=C/Nc2ccc(S(=O)(=O)Nc3ccc(C(C)=O)cc3)cc2)c1	Pf growth 96h 13µM, SARS PLP yeast inconclusive, Pf growth 48h 10µM, Sm TGR inh inconclusive
COc1ccc(C(CNC(=O)COc2cc(C)cc(C)c2)N2CCOCC2)cc1 (stereo not drawn)	none (no result: Pf growth 96h, SARS PLP yeast, Pf growth 48h, AmpC no deterg)
CC[n+]1c(/C=C/N(C)c2ccccc2)sc2ccc(Cl)cc21	Pf growth 96h 0.131µM, Pf growth 48h 0.104µM
CCOc1ccc2nc(SCC(=O)Nc3ccc(S(=O)(=O)N4CCCC4)cc3)c(C)cc2c1	Pf growth 96h inconclusive, Pf growth 48h inconclusive
CCC(=O)OC1C(N(C)C)CC(C)O[C@H]1O[C@H]1[C@H](C)[C@@H](O[C@H]2CC(OC)[C@@H](O)C(C)O2)[C@H](C)C(=O)O[C@@H](CC)[C@](C)(O)[C@@H](O)[C@H](C)C(=O)[C@@H](C)C[C@]1(C)O (stereo partly drawn)	Pf growth 96h 7.6µM (no result: SARS PLP yeast, AmpC no deterg, AmpC detergent, Sm TGR inh)
N#Cc1ccc2c(c1)C[C@]1(CCCCN3C(=O)c4ccccc4C3=O)Oc3c(c(=O)oc4ccc(F)cc34)C2O1	Pf growth 96h inconclusive, Pf growth 48h 1.9µM
Cn1ccc2c(OCC(=O)Nc3cc(C(F)(F)F)ccc3Cl)cccc2c1=O	none (no result: Pf growth 96h, SARS PLP yeast, Pf growth 48h, AmpC no deterg)
Cc1ccc(NC(=O)CN2C(=O)COc3ccc(S(=O)(=O)NC4CCCC4)cc32)cc1N(C)C	none (no result: Pf growth 96h, SARS PLP yeast, Pf growth 48h, AmpC no deterg)
O=C(Cc1ccccc1)N/N=C/c1ccc(OC(=O)/C=C\c2ccco2)cc1	Sm TGR inh 35µM
CCN(CC)CCNC(=O)CNC(=S)N(CCCN1CCOCC1)Cc1cccs1	Pf growth 96h 1.65µM
COCCN1CCN(C(=O)c2ccc3oc(CCCc4ccccc4)nc3c2)CC1	none
COC(=O)c1ccccc1NC(=O)c1nc(S(=O)(=O)Cc2cccc(C)c2)ncc1Cl	Sm TGR inh inconclusive (no result: Pf growth 96h, SARS PLP yeast, Pf growth 48h, AmpC no deterg)
CCOC(=O)c1c(NC(=O)COc2ncnc3ccccc23)sc(C)c1CC	Pf growth 96h inconclusive
CCc1nc(SC)ncc1C(=O)N1CCN(c2cc(C)ccc2C)CC1	none (no result: Pf growth 96h, SARS PLP yeast, Pf growth 48h, AmpC no deterg)
Cc1cc(C)cc(OCC(=O)Nc2nc(-c3cccnc3)cs2)c1	Pf growth 96h 15µM, Pf growth 48h inconclusive
Cc1nc(CNC(=O)C2CCC(=O)N(CCc3ccc(Cl)cc3)C2)sc1C (stereo not drawn)	Pf growth 48h inconclusive
COc1ccc(C(=O)COC(=O)c2cnc(C)cn2)c(OC)c1	none
O=C(c1ccccc1)N1CCN(C2c3cccc4cccc(c34)C2NS(=O)(=O)c2ccccc2)CC1 (stereo not drawn)	Pf growth 96h 4.1µM, Pf growth 48h 6.6µM
CC(OC(=O)C1CC1)C(=O)Nc1ncc(Cl)cc1Cl (stereo not drawn)	none
O=C(c1cc(-c2cccs2)on1)N1CCOCC1	Pf growth 96h inconclusive
O=C(CSc1nnc(-c2ccccc2)n1Cc1ccccc1)N1CCOCC1	none
CCOCCc1nn2c(=O)cc(COC(=O)C(CC)c3ccccc3)nc2s1 (stereo not drawn)	none (no result: Pf growth 96h, SARS PLP yeast, Pf growth 48h, AmpC no deterg)
Fc1cccc(-c2cc3nc4c(c(N5CCC6(CC5)OCCO6)n3n2)CCCC4)c1	Pf growth 48h 9.3µM
COc1cc(C2SCC(=O)N2c2nnc(C34CC5CC(CC(C5)C3)C4)s2)cc(OC)c1OC (stereo not drawn)	Pf growth 48h 14.7µM
Cc1ccc(C2/C(=C(/O)c3ccccc3)C(=O)C(=O)N2CCN2CCOCC2)o1 (stereo not drawn)	Sm TGR inh 45µM
O=C(CSc1nnc(-c2ccco2)o1)c1ccc(O)cc1O	none
COc1ccccc1NC(=O)CN(Cc1ccco1)C(=O)c1cc2ccccc2o1	Sm TGR inh 22µM
COc1cc(C(=O)NC(c2ccccc2Cl)c2cc(Cl)c3cccnc3c2O)cc(OC)c1OC (stereo not drawn)	none (no result: Pf growth 96h, SARS PLP yeast, Pf growth 48h, AmpC no deterg)
COC(=O)c1cc2sccc2n1Cc1ccc(F)cc1Cl	none (no result: Pf growth 96h, SARS PLP yeast, Pf growth 48h, AmpC no deterg)
Cc1cccc([C@@H]2[C@@H]3C(=O)N(Cc4ccccc4)C(=O)[C@@H]3[C@]3(CC(C)C)C(=O)N(c4cccc(Br)c4)C(=O)N23)c1	Pf growth 96h inconclusive, Pf growth 48h inconclusive
CC(=O)Nc1ccc(N/C(N)=N/c2nc(C)cc(C)n2)cc1	Pf growth 96h inconclusive, Pf growth 48h inconclusive
CCOC(=O)N1CCC(NC(=O)CC2C(=O)NCCN2Cc2ccccc2)CC1 (stereo not drawn)	Pf growth 96h 9.28µM, Sm TGR inh inconclusive
Cc1cccc(-n2nnnc2SCC(=O)NCC2(N3CCOCC3)CCCCC2)c1C	Pf growth 96h inconclusive, Pf growth 48h 12µM
CCC1(c2ccccc2)NC(=O)N(CC(=O)Nc2cc(Cl)ccc2N2CCN(C)CC2)C1=O (stereo not drawn)	Pf growth 96h inconclusive, Pf growth 48h 11.7µM, AmpC detergent inconclusive
Cc1cc(SCC(=O)c2cccs2)nc2c(C)cccc12	Pf growth 48h inconclusive, AmpC detergent inconclusive
COc1cc(C(=O)N2CCNC(=O)C2CC(=O)Nc2ccc(C)c(C)c2)cc(OC)c1OC (stereo not drawn)	none (no result: Pf growth 96h, SARS PLP yeast, Pf growth 48h, AmpC no deterg)
COc1ccc(Cc2noc(CN(C)Cc3ccc(-n4cccn4)cc3)n2)cc1OC	Pf growth 96h 2.1µM
CCOC(=O)c1sc(N2C(=O)C(O)=C(C(=O)c3ccco3)C2c2cccc([N+](=O)[O-])c2)nc1C (stereo not drawn)	SARS PLP yeast inconclusive
COc1ccc(S(=O)(=O)Cc2ccc(C(=O)NCc3ccco3)o2)cc1	AmpC detergent inconclusive, Sm TGR inh 39.8µM (no result: Pf growth 48h)
C[C@]12O[C@H](C[C@]1(O)CO)n1c3ccccc3c3c4c(c5c6ccccc6n2c5c31)CNC4=O	Pf growth 96h 0.151µM, Pf growth 48h 0.169µM (no result: SARS PLP yeast, AmpC no deterg, AmpC detergent, Sm TGR inh)
Cc1ccc(C(=O)NCCCNC(=O)c2ccco2)cc1C	Pf growth 96h inconclusive, AmpC detergent inconclusive
CCCn1c(N2CCN(CC(=O)c3c(C)n(C)c4ccccc34)CC2)nc2c1c(=O)[nH]c(=O)n2C	Pf growth 48h 0.083µM
CN(C)C1=NC[C@H](Cc2ccccc2)N1CCCCc1ccccc1	Pf growth 96h inconclusive, Pf growth 48h 13.1µM
COc1ccc(-c2cn3cccnc3n2)cc1NC(=O)Nc1cc(C)ccc1C	Pf growth 96h 12µM, Pf growth 48h inconclusive
CCc1ccc(-c2cc(-c3n[nH]c(=S)n3CC)c3ccccc3n2)cc1	Pf growth 96h 2.9µM, Pf growth 48h inconclusive, AmpC detergent inconclusive
Cc1ccccc1-c1noc(-c2cccnc2N(C)Cc2ccc(Cl)cc2)n1	none (no result: Pf growth 96h, SARS PLP yeast, Pf growth 48h, AmpC no deterg)
CCOC(=O)C(C(C)=O)c1c(Br)c(O)c(O)c2c(C(=O)c3ccc(C)cc3)coc12 (stereo not drawn)	Sm TGR inh 4.5µM (no result: Pf growth 96h, Pf growth 48h)
COc1ccccc1CNC(=O)CCCCn1c(=O)c2ccccc2n(Cc2c(C)cc(C)cc2C)c1=O	none (no result: Pf growth 96h, SARS PLP yeast, Pf growth 48h, AmpC no deterg)
CCc1ccc(Nc2n[n+](C)c(-c3ccncc3)s2)cc1	Pf growth 96h inconclusive, AmpC detergent inconclusive
c1csc(-c2csc3nc(CN4CCOCC4)nc(NCc4ccc5c(c4)OCO5)c23)c1	Pf growth 96h 8.3µM, Pf growth 48h inconclusive
O=S(=O)(Nc1ccc2nc(-c3ccc(Br)o3)[nH]c2c1)c1ccccc1	Pf growth 96h inconclusive, AmpC no deterg 25µM, Sm TGR inh 28µM

High-throughput results: PubChem, National Center for Advancing Translational Sciences (NCATS)
